For assay [1], the target named is T1, Inhibitor of nuclear factor kappa-B kinase subunit epsilon (Homo sapiens) (UniProt Q14164).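 Further: reported values are averaged percent inhibition figures against human IKKε.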
T1 sequence (whole entry): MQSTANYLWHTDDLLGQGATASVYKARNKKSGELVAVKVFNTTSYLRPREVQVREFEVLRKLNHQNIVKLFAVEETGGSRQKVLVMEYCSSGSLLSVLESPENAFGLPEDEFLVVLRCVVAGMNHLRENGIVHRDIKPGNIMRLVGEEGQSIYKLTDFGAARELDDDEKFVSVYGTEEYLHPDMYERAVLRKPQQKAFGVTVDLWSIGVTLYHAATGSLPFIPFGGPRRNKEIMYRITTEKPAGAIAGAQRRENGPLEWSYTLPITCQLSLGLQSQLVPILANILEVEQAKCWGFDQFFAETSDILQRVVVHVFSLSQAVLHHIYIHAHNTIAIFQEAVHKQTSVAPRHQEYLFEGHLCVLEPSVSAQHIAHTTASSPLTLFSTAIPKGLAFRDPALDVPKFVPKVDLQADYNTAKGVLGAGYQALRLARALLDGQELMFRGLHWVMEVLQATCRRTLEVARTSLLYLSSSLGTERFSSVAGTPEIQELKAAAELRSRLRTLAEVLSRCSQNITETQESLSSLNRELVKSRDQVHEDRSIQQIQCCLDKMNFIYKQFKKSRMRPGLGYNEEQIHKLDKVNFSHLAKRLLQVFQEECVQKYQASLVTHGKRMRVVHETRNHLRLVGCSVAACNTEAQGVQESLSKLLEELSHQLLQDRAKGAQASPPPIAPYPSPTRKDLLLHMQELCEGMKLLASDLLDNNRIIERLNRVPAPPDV
To be noted: at 1 µM.

For assay [2], the target named is T2, Serine/threonine-protein kinase Nek1 (Homo sapiens) (UniProt Q96PY6).
T2 sequence (whole entry): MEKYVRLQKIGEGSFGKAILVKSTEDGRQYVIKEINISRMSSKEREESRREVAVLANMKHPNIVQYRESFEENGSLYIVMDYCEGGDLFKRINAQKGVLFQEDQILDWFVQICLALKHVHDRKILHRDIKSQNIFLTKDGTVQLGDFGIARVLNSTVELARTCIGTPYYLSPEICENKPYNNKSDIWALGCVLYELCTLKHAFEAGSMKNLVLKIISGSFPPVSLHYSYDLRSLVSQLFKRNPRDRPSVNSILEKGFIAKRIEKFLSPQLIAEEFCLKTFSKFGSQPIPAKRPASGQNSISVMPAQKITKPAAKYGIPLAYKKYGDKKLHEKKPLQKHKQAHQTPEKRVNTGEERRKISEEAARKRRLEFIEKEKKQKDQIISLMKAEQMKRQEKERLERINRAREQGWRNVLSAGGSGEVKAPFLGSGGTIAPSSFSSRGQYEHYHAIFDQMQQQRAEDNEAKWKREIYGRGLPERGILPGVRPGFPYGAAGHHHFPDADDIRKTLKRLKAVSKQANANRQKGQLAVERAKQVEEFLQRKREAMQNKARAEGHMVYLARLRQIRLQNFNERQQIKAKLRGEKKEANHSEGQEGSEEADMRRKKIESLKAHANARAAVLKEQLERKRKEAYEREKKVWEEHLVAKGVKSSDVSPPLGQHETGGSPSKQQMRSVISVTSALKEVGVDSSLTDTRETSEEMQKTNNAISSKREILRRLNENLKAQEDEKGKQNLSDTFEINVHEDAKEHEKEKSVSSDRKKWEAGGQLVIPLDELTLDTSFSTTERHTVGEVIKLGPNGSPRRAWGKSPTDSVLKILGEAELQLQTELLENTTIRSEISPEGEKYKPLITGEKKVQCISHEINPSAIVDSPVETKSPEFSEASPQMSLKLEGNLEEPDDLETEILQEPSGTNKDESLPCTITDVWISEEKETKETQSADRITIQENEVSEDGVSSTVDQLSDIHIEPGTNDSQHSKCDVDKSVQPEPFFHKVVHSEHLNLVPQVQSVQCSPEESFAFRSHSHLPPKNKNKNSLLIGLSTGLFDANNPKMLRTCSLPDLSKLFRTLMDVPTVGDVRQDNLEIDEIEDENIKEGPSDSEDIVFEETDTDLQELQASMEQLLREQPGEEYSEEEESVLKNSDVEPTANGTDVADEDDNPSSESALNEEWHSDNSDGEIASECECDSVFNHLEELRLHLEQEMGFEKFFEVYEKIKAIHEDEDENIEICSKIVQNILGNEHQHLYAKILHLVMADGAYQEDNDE
To be noted: at 0.1 µM.

The target of assay [3] is T2, Serine/threonine-protein kinase Nek1 (Homo sapiens). To be noted: at 1 µM.
The target of assay [4] is T3, Serine/threonine-protein kinase Nek2 (Homo sapiens) (UniProt P51955).
T3 sequence (whole entry): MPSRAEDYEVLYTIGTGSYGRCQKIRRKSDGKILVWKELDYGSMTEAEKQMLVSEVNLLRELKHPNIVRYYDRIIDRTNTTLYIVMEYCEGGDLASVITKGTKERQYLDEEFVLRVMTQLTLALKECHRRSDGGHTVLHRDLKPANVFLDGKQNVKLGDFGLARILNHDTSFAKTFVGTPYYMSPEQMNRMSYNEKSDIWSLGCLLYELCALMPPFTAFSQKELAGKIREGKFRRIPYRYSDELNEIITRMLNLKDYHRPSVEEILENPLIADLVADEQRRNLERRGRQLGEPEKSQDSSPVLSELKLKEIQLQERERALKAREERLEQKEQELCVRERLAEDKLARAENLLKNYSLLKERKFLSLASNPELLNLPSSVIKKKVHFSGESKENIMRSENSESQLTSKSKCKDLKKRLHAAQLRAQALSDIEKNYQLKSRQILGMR
To be noted: at 0.1 µM.

Assay [5] deals with T3, Serine/threonine-protein kinase Nek2 (Homo sapiens). To be noted: at 1 µM.
The target in assay [6] is Serine/threonine-protein kinase Nek6 (Homo sapiens) (UniProt Q9HC98). To be noted: at 0.1 µM.
Chain of Serine/threonine-protein kinase Nek6 (Homo sapiens) (Q9HC98 whole entry): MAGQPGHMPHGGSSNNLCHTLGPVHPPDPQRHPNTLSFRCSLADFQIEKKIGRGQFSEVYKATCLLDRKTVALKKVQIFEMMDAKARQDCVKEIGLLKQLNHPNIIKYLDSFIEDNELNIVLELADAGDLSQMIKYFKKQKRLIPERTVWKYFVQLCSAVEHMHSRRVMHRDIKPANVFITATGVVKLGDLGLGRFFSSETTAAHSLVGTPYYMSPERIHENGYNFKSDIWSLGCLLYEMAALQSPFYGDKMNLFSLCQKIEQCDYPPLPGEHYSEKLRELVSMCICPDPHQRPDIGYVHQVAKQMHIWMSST
The target is the same in assay [7]. To be noted: at 1 µM.
The target of assay [8] is Serine/threonine-protein kinase Nek7 (Homo sapiens) (UniProt Q8TDX7). To be noted: at 0.1 µM.
Chain of Serine/threonine-protein kinase Nek7 (Homo sapiens) (Q8TDX7 whole entry, looked up): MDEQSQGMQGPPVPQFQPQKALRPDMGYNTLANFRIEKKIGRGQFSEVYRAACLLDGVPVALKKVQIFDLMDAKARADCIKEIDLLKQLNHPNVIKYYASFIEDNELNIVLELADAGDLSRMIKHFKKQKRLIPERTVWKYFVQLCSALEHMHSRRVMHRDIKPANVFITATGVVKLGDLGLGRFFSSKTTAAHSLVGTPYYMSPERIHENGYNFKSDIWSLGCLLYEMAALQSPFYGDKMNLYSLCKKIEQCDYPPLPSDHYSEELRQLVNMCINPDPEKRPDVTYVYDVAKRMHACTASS
For assay [9] the target is unchanged. To be noted: at 1 µM.
Assay [10] concerns the target T4, Serine/threonine-protein kinase Nek9 (Homo sapiens) (UniProt Q8TD19).
T4 sequence (whole entry): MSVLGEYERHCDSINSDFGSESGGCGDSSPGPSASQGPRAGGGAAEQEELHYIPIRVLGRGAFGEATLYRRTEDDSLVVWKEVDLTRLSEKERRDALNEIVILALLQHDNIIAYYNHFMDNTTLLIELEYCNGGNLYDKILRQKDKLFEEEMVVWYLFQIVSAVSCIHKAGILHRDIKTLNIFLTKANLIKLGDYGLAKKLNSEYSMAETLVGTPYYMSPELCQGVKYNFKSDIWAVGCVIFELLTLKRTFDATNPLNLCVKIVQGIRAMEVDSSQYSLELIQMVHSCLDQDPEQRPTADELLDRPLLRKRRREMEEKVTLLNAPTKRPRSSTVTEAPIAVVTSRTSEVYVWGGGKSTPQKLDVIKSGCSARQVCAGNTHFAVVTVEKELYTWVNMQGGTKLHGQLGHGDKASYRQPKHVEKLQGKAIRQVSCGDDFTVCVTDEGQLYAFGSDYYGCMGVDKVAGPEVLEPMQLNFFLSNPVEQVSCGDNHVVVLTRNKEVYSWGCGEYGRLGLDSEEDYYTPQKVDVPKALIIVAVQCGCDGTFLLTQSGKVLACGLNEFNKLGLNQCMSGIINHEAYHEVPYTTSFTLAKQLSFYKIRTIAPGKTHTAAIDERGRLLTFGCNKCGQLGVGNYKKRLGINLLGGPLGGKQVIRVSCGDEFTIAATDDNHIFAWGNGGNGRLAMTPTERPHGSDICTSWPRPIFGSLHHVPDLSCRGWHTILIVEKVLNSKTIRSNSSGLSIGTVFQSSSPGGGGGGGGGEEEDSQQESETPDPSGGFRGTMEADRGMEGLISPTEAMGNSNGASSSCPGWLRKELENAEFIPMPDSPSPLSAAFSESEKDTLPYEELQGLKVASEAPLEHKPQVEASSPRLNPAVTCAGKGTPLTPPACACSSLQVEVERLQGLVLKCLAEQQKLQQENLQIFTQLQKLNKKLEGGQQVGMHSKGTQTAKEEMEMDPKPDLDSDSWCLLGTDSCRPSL
To be noted: at 0.1 µM.

Assay [11] has as its target T4, Serine/threonine-protein kinase Nek9 (Homo sapiens). To be noted: at 1 µM.
Assay [12] deals with Serine/threonine-protein kinase PLK1 (Homo sapiens) (UniProt P53350). To be noted: at 0.1 µM.
Chain of Serine/threonine-protein kinase PLK1 (Homo sapiens) (P53350 whole entry): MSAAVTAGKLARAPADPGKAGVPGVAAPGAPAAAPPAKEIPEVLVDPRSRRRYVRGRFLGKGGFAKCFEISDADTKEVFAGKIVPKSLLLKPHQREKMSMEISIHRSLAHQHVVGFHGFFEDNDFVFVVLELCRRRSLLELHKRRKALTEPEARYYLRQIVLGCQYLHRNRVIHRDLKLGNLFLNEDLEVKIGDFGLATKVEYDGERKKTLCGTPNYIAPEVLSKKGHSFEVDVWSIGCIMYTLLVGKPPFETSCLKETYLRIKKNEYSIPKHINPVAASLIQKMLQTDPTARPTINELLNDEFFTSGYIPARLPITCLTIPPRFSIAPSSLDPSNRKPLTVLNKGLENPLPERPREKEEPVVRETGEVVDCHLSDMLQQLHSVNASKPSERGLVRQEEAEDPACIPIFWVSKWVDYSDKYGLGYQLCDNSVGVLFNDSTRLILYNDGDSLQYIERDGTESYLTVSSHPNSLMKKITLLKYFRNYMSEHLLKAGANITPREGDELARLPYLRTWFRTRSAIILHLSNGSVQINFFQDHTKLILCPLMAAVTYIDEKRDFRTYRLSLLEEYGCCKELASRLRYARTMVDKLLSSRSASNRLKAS
Assay [13] shares this target. To be noted: at 1 µM.
The target in assay [14] is T5, Dual specificity protein kinase TTK (Homo sapiens) (UniProt P33981).
T5 sequence (whole entry): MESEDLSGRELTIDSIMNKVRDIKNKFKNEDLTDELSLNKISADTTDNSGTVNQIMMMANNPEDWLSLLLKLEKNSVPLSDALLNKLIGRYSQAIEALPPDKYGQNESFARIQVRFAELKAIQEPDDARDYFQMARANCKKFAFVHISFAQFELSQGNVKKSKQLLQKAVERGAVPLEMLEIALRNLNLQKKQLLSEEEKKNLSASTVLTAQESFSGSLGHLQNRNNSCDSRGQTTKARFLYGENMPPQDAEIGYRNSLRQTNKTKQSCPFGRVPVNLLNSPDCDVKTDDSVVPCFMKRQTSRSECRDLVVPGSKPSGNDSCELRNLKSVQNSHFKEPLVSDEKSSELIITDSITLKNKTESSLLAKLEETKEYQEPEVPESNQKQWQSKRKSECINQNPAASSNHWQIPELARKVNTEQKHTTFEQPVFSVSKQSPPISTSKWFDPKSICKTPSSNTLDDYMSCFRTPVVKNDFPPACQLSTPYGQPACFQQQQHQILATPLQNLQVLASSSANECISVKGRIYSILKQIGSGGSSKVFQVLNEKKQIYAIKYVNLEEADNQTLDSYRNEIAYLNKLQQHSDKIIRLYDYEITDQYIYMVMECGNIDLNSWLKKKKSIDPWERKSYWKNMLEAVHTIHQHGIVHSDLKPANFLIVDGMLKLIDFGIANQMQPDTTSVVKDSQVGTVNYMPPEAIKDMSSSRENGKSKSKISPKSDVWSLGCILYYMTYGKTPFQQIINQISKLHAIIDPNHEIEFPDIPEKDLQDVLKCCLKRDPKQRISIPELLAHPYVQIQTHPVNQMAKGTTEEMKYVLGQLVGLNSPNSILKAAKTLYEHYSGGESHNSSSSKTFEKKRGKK
To be noted: at 0.1 µM.

Assay [15] concerns T6, Receptor-type tyrosine-protein kinase FLT3 (Homo sapiens), P36888 [D835Y].
T6 sequence (whole entry): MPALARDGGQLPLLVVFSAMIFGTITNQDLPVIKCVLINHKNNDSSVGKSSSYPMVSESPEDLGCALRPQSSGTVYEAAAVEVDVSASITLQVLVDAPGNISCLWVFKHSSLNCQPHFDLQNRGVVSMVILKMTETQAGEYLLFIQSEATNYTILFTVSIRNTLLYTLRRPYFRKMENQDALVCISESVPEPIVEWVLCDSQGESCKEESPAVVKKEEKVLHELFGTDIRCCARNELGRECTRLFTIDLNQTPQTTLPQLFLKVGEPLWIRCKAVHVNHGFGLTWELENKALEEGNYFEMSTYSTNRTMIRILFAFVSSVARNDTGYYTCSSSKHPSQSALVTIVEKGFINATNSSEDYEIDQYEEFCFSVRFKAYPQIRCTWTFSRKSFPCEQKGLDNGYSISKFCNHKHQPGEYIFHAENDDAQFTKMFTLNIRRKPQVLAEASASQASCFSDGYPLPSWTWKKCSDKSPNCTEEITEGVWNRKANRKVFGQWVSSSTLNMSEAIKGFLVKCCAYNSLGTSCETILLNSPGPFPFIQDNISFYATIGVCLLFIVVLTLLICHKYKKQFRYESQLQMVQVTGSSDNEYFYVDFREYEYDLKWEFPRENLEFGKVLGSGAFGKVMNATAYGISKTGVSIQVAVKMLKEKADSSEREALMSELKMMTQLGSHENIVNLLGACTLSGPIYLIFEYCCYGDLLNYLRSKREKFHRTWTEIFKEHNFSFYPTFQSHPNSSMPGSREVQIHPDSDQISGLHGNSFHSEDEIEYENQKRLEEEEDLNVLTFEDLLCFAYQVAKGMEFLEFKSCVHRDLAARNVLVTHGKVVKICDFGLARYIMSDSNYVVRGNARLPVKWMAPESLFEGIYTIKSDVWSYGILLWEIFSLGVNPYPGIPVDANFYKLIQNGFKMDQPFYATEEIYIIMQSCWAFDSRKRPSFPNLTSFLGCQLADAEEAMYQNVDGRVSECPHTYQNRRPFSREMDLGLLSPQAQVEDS
To be noted: at 1 µM.

Assay [16] addresses Vascular endothelial growth factor receptor 3 (Homo sapiens) (UniProt P35916). To be noted: at 0.1 µM.
For assay [17] the target is unchanged. To be noted: at 1 µM.
The target in assay [18] is Macrophage colony-stimulating factor 1 receptor (Homo sapiens) (UniProt P07333). To be noted: at 0.1 µM.
Chain of Macrophage colony-stimulating factor 1 receptor (Homo sapiens) (P07333 whole entry): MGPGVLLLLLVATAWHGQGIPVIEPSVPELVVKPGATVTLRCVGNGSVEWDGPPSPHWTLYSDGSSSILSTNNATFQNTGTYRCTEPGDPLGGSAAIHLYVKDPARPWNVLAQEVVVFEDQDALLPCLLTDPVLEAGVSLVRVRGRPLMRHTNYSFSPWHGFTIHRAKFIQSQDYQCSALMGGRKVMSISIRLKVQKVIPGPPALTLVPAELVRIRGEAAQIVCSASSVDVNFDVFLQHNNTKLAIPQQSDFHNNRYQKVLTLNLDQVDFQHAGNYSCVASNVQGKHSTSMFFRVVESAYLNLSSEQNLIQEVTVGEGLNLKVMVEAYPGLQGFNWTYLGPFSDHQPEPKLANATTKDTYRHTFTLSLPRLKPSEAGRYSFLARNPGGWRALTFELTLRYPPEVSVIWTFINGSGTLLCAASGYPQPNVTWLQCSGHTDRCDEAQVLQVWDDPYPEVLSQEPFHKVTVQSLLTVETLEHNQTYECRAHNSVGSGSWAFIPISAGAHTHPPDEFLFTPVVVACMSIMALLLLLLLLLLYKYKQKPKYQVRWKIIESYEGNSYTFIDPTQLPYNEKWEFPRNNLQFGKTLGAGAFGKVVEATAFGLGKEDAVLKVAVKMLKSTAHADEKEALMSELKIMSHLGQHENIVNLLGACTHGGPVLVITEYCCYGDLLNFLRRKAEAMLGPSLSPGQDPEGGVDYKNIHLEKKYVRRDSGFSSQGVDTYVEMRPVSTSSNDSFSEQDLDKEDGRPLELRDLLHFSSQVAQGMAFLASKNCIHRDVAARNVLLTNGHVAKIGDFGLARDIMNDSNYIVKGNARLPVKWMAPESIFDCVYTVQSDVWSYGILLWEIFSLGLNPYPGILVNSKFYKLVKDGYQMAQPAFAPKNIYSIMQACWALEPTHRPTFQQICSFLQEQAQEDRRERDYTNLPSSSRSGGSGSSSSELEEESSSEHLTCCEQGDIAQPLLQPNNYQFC
The target is the same in assay [19]. To be noted: at 1 µM.
The target of assay [20] is Tyrosine-protein kinase Fyn (Homo sapiens) (UniProt P06241). To be noted: at 0.1 µM.
Chain of Tyrosine-protein kinase Fyn (Homo sapiens) (P06241 2-537 limits assumed): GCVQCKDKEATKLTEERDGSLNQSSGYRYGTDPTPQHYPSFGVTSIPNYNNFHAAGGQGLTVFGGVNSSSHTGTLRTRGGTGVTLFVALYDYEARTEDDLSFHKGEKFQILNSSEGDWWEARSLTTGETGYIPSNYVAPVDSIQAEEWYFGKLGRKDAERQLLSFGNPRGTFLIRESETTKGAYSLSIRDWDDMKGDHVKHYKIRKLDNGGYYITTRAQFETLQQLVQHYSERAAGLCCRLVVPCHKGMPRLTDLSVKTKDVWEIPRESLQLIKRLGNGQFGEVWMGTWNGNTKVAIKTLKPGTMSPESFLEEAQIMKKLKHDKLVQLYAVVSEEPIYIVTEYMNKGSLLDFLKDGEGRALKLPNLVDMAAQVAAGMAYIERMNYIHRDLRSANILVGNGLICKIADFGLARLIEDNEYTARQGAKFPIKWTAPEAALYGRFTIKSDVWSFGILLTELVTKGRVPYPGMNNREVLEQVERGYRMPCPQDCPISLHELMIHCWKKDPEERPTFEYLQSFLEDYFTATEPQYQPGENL

Chain of Vascular endothelial growth factor receptor 3 (Homo sapiens) (P35916 whole entry): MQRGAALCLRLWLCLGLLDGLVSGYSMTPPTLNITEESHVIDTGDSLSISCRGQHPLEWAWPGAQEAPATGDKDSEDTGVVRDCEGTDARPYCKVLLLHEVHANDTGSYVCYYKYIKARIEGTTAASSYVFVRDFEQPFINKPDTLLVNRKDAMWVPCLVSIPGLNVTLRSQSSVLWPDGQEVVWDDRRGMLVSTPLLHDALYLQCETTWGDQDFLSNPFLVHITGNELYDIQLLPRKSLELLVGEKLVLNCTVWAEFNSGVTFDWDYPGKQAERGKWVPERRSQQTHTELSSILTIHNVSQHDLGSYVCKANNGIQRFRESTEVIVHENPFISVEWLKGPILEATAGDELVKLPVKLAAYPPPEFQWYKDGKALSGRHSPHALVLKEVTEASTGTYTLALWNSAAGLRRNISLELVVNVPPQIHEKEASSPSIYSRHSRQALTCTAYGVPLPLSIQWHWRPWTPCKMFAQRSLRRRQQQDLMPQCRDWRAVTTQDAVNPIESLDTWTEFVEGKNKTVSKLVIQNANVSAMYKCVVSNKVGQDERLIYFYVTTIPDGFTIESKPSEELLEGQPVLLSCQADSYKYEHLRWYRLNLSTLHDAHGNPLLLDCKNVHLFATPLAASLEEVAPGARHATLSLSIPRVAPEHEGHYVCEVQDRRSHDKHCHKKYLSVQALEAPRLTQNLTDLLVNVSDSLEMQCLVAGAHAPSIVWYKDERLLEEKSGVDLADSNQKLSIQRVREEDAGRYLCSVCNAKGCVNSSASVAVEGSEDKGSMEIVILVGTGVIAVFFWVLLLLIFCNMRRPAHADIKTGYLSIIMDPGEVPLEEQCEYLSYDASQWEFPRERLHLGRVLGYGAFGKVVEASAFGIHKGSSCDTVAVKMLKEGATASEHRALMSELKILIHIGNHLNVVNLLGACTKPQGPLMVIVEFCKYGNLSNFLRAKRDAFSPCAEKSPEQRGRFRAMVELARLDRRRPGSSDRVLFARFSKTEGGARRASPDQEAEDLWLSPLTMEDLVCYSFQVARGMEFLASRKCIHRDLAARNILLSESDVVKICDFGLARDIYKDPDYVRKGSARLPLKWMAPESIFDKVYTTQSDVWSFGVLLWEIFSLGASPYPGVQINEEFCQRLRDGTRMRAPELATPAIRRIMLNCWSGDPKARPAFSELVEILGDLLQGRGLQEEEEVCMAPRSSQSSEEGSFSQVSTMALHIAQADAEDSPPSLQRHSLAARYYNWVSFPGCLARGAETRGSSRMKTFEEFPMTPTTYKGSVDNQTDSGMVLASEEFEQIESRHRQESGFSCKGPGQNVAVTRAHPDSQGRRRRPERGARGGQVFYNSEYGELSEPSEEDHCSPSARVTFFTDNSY

Consider `CN1CCC(n2cnc(-c3ccc(F)cc3)c2-c2ccnc(NCCO)n2)CC1`, for which the inhibition in assay [1] worked out at 9.51%; in assay [2] it was 2.52%; in assay [3] it was 3.44%; in assay [4] it was 5.2%; in assay [5], 5.72%; in assay [6], 3.54%. Also, the inhibition in assay [7] came out at 5.15%; in assay [8], 2.96%; in assay [9], 3.39%; in assay [10] it was 5.09%; in [11], 8.58%; in assay [12], 1.49%. For the same molecule, the inhibition in assay [13] is 2.42%; in [14], -0.23%; in [15], 4.59%; in [16], 4.64%; in assay [17] it was 0.88%; in [18] it was 3.25%. The figures for the inhibition in assay [19] and in assay [20] were 3.2% and 2.96%, respectively.
On to `Fc1ccc(Nc2nccc(-c3c(-c4ccc(C(F)(F)F)cc4)nn4ncccc34)n2)cc1F`, for which the inhibition was 4.2% in [1]; 1.24% in assay [2]; 1.72% in assay [3]; 4.93% in assay [4]; 4.4% in assay [5]; -0.59% in assay [6]. The inhibition in assay [7] came out at 0.48%; in assay [8], 3.33%; in assay [9] it was 2.76%; in assay [10], 4.79%; in assay [11] it was 1.67%; in [12], 2.18%. The inhibition in assay [13] is 2.92%; in assay [14], 7.64%; in assay [15] it was -2.39%; in assay [16], 0.19%; in assay [17], -1.91%; in assay [18], 2.64%. Moreover, the inhibition was found to be 6.66% in assay [19] and 0.1% in assay [20].

Source of the values: ChEMBL document CHEMBL1961873, “Compounds: GSK PKIS; Assays: Nanosyn kinase panel” (2012).
